What all share (experiment): DAPPL (digital affinity profiling via proximity ligation, sequencing); 10 mM Tris-HCl pH 7.5, 50 mM NaCl, 1 mM DTT, 4% glycerol, room temperature, 30 min; GST-TFs on glutathione beads, 16-mer random dsDNA library, 0.1% formaldehyde crosslink after washing; high values mean tight binding
One test concerns the target T1, FLI1 (Homo sapiens, UniProt Q01543 1-452).
T1 sequence: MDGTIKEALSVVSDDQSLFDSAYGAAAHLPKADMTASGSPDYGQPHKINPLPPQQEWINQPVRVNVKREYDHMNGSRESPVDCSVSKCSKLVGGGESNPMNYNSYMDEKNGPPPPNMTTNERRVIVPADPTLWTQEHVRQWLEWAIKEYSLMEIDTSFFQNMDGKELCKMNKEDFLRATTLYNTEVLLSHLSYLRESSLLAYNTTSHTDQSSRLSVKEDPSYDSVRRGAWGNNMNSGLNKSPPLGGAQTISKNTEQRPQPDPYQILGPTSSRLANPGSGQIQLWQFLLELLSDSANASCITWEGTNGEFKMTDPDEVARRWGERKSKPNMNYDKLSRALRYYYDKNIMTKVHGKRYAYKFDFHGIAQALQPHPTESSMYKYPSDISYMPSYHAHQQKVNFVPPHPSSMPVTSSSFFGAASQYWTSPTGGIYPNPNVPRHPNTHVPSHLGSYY
Particulars: protein: recombinant; tags: N-terminal GST; dsDNA, one strand shown. Put shortly: (§1)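 The binding signal reported is, for every hexamer, its read frequency for a factor over its read frequency for the tag-only sample. Reads came from pools of yeast-expressed, GST-fused human transcription factors on glutathione beads, barcoded with DNA and mixed with that sample, which were incubated with 200 nmole of a random double-stranded 16-mer DNA library in Tris/NaCl/DTT/glycerol buffer at room temperature for 30 min. After washing, the pools were crosslinked with 0.1% formaldehyde, proximity-ligated with BsaI/T4 ligase for 1 h at 37 °C, PCR-amplified and sequenced on an Illumina NextSeq500.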

For another test, the target named is T2, ELK1 (Homo sapiens, UniProt P19419 1-428).
T2 sequence: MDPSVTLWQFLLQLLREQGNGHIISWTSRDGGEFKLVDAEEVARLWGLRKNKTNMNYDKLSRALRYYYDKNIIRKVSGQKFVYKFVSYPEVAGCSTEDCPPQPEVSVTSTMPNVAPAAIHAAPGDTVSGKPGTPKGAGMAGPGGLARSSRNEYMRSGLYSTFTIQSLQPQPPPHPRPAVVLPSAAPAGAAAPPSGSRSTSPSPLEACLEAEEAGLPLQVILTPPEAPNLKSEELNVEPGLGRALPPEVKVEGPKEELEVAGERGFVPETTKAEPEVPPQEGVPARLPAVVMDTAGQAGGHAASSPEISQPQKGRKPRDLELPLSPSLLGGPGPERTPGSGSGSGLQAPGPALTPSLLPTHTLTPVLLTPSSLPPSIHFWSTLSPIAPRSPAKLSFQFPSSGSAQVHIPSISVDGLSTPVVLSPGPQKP
Particulars: protein: recombinant; tags: N-terminal GST; dsDNA, one strand shown. The procedure, abridged: as §1

In a further test the target is T3, GABPA (Homo sapiens, UniProt Q06546 1-454).
T3 sequence: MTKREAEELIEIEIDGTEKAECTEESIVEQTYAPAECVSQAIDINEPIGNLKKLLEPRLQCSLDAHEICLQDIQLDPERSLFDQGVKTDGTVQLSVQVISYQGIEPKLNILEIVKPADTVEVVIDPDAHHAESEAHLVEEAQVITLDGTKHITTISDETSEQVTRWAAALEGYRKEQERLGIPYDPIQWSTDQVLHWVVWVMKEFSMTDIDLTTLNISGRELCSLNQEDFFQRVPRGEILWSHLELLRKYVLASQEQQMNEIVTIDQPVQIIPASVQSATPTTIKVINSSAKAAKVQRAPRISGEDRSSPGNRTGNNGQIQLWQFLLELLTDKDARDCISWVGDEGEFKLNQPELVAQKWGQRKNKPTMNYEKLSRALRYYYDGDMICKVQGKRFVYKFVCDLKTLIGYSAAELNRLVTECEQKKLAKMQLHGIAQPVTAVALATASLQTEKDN
Particulars: protein: recombinant; tags: N-terminal GST; dsDNA, one strand shown. The procedure, abridged:
as §1

For another test, the target named is T4, ERG (Homo sapiens, UniProt P11308 1-479).
T4 sequence: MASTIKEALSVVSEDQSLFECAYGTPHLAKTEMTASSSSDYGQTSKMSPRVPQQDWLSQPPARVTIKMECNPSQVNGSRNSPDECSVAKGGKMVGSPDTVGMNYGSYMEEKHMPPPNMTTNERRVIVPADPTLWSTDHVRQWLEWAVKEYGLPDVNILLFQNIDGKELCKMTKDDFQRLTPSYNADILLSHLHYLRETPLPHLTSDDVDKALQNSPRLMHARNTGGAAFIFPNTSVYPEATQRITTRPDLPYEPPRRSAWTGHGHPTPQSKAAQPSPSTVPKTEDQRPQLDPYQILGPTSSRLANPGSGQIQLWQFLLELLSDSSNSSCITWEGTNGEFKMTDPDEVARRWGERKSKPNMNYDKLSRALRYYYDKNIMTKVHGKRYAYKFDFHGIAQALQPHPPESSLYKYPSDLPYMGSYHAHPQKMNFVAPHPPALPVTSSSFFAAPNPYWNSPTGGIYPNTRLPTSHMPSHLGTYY
Particulars: protein: recombinant; tags: N-terminal GST; dsDNA, one strand shown. Put shortly:
as §1

The next test concerns the target ELF1 (Homo sapiens, UniProt P32519 1-619). Particulars: protein: recombinant; tags: N-terminal GST; dsDNA, one strand shown. The procedure, abridged:
as §1

Another test has as its target T5, EHF (Homo sapiens, UniProt Q9NZC4 1-300).
T5 sequence: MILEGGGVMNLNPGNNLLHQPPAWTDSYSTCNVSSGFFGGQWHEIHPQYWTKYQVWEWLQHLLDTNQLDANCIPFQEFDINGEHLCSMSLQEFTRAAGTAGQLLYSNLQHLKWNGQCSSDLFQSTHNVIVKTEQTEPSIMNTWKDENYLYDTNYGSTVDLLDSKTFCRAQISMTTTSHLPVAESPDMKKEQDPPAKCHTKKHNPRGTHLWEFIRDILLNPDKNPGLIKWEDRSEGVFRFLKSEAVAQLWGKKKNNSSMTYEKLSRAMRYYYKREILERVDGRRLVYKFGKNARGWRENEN
Particulars: protein: recombinant; tags: N-terminal GST; dsDNA, one strand shown. The procedure, abridged: as §1

The target in the next test is SPI1 (Homo sapiens, UniProt P17947 1-270). Particulars: protein: recombinant; tags: N-terminal GST; dsDNA, one strand shown. Put shortly: as §1
For the next test, the target named is SPIB (Homo sapiens, UniProt Q01892 1-262). Particulars: protein: recombinant; tags: N-terminal GST; dsDNA, one strand shown. The procedure, abridged:
as §1

In the next test the target is T6, ELK3 (Homo sapiens, UniProt P41970 1-407).
T6 sequence: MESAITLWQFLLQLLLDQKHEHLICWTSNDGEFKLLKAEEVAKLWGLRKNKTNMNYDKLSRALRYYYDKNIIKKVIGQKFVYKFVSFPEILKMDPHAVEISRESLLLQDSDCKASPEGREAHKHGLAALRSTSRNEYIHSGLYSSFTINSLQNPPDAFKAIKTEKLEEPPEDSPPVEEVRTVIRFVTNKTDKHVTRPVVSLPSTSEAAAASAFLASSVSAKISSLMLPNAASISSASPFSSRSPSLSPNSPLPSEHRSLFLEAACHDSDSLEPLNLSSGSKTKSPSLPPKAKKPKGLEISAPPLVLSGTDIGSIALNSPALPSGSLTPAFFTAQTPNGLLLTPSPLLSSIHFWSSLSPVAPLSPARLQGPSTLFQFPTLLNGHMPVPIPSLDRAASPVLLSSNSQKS
Particulars: protein: recombinant; tags: N-terminal GST; dsDNA, one strand shown. Put shortly: as §1

The next test addresses T7, FEV (Homo sapiens, UniProt Q99581 1-238).
T7 sequence: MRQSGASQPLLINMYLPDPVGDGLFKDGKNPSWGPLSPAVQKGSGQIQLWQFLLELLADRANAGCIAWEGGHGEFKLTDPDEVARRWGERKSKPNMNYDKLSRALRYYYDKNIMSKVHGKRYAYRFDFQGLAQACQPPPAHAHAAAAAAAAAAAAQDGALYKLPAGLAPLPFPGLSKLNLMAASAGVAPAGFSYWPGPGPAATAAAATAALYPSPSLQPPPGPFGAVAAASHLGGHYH
Particulars: protein: recombinant; tags: N-terminal GST; dsDNA, one strand shown. Put shortly:
as §1

Another test has as its target ETV5 (Homo sapiens, UniProt P41161 1-510). Particulars: protein: recombinant; tags: N-terminal GST; dsDNA, one strand shown. Put shortly:
as §1

For another test, the target named is HSF1 (Homo sapiens, UniProt Q00613 1-529). Particulars: protein: recombinant; tags: N-terminal GST; chain copies: 3; dsDNA, one strand shown. Put shortly:
as §1

The next test deals with T8, SPIC (Homo sapiens, UniProt Q8N5J4 1-248).
T8 sequence: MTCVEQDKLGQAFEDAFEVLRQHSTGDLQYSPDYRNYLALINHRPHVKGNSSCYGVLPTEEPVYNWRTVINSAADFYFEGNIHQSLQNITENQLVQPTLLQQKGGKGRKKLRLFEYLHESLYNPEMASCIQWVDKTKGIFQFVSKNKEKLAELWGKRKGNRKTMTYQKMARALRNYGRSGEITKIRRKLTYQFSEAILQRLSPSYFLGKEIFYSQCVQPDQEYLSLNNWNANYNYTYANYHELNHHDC
Particulars: protein: recombinant; tags: N-terminal GST; dsDNA, one strand shown. Put shortly:
as §1

For the next test, the target named is ELF4 (Homo sapiens, UniProt Q99607 1-663). Particulars: protein: recombinant; tags: N-terminal GST; dsDNA, one strand shown. The procedure, abridged: as §1
Chain of ELF4 (Q99607 whole entry): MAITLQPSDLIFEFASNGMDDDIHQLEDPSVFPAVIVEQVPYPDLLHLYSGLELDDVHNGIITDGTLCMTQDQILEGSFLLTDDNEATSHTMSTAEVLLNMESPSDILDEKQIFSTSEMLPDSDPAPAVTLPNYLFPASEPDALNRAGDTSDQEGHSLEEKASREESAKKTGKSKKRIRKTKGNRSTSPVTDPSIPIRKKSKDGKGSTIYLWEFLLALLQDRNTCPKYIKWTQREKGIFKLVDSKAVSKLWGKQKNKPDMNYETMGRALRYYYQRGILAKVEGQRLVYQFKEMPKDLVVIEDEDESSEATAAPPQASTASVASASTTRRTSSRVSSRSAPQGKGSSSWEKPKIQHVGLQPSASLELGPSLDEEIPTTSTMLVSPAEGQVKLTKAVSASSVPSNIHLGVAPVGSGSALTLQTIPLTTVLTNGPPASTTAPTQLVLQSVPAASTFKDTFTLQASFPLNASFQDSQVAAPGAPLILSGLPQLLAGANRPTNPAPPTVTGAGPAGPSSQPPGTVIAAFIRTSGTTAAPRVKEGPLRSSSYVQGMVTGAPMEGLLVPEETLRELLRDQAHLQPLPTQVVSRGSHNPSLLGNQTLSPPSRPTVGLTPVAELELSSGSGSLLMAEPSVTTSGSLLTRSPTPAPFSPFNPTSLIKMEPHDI
The next test deals with T9, ELK4 (Homo sapiens, UniProt P28324-2 1-405).
T9 sequence: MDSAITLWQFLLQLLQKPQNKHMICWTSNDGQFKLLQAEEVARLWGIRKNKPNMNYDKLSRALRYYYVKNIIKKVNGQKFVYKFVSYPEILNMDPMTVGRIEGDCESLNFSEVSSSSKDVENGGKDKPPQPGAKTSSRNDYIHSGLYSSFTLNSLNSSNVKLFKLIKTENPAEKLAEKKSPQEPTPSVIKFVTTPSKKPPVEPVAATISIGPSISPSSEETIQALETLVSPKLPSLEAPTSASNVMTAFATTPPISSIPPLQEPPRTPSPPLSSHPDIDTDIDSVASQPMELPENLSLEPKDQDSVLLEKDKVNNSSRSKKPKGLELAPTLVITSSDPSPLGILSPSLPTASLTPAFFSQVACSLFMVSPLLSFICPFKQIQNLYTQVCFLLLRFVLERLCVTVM
Particulars: protein: recombinant; tags: N-terminal GST; dsDNA, one strand shown. Put shortly: as §1

A further test concerns the target T10, ETV2 (Homo sapiens, UniProt O00321 1-342).
T10 sequence: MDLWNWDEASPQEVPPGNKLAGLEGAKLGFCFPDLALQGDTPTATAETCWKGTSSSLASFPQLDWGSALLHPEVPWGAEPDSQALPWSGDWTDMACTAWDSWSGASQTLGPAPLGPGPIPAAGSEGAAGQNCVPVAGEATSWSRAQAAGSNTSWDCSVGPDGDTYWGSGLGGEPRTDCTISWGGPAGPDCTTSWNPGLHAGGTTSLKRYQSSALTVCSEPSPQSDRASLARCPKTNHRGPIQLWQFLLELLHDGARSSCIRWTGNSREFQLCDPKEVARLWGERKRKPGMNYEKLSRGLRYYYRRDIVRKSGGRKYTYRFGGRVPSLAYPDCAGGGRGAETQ
Particulars: protein: recombinant; tags: N-terminal GST; dsDNA, one strand shown. The procedure, abridged: as §1

The target in the next test is T11, ELF3 (Homo sapiens, UniProt P78545 1-371).
T11 sequence: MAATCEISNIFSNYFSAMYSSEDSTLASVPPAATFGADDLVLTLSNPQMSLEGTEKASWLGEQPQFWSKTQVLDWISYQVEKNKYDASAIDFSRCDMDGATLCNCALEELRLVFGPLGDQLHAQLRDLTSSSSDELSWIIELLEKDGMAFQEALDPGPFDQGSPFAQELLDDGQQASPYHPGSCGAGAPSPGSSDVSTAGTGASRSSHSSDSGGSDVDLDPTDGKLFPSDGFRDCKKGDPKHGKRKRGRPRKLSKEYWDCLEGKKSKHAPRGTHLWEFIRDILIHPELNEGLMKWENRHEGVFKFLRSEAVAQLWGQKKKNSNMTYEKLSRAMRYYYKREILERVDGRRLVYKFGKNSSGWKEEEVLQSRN
Particulars: protein: recombinant; tags: N-terminal GST; dsDNA, one strand shown. The procedure, abridged:
as §1

For the next test, the target named is CRX (Homo sapiens, UniProt O43186 1-299). Particulars: protein: recombinant; tags: N-terminal GST; dsDNA, one strand shown. Put shortly: as §1
Chain of CRX (O43186 whole entry): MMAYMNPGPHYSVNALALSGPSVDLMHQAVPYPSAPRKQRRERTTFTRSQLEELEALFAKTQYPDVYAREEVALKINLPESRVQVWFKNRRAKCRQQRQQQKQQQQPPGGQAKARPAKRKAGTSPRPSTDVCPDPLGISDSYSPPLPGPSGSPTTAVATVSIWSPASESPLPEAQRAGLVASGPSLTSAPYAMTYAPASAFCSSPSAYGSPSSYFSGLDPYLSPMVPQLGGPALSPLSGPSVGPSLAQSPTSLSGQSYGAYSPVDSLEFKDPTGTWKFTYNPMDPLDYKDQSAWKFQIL
In the next test the target is ETV1 (Homo sapiens, UniProt P50549 1-477). Particulars: protein: recombinant; tags: N-terminal GST; dsDNA, one strand shown. Put shortly: as §1
Chain of ETV1 (P50549 whole entry): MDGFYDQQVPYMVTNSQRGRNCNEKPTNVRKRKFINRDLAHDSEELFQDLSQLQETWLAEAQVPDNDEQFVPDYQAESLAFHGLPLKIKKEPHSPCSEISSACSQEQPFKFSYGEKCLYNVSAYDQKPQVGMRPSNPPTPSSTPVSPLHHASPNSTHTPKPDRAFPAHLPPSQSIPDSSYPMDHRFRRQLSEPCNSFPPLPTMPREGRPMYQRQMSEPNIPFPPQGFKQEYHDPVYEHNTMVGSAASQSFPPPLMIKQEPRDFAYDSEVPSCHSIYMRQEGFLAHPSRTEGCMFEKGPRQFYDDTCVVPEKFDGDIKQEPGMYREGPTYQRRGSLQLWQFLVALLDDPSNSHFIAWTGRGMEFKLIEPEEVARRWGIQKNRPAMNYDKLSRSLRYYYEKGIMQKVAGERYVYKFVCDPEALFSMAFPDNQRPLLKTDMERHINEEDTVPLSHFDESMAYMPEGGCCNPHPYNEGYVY

Chain of ETV5 (P41161 whole entry): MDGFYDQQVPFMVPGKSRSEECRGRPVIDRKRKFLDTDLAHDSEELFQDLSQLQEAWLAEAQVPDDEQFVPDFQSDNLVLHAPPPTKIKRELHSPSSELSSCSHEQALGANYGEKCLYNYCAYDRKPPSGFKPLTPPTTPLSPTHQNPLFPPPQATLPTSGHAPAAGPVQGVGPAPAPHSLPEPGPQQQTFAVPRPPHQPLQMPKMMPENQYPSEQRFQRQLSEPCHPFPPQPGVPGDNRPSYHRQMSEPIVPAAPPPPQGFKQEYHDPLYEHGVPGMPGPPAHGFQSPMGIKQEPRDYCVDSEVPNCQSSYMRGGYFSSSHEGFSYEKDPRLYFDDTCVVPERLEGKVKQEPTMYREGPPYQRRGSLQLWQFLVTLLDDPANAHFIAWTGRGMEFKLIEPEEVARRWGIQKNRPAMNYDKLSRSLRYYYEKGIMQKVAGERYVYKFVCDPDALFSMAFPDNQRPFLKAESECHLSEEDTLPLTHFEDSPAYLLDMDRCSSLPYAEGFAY
Chain of SPIB (Q01892 whole entry): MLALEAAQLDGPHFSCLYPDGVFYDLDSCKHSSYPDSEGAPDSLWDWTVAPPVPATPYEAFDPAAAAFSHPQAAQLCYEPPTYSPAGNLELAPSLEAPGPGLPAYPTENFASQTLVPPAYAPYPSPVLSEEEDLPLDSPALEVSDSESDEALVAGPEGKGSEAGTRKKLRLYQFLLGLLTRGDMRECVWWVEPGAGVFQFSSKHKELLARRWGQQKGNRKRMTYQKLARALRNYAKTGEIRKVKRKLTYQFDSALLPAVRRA
Chain of ELF1 (P32519 whole entry): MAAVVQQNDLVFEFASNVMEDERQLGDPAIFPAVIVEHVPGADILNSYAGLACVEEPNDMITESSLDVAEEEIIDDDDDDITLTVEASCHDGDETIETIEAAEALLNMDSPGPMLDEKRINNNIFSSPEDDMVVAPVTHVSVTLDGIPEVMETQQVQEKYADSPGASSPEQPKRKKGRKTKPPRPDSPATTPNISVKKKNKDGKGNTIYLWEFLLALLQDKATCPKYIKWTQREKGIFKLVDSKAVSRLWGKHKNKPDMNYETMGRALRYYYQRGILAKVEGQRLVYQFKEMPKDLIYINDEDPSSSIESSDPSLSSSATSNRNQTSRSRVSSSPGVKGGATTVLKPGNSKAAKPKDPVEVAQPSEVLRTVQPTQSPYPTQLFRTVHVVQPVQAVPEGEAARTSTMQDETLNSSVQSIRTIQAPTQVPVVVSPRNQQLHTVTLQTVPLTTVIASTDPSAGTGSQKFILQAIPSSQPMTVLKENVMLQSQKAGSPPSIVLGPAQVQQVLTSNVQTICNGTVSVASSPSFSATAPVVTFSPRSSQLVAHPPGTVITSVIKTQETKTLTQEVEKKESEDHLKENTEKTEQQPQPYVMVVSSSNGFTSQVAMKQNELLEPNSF
Chain of HSF1 (Q00613 whole entry): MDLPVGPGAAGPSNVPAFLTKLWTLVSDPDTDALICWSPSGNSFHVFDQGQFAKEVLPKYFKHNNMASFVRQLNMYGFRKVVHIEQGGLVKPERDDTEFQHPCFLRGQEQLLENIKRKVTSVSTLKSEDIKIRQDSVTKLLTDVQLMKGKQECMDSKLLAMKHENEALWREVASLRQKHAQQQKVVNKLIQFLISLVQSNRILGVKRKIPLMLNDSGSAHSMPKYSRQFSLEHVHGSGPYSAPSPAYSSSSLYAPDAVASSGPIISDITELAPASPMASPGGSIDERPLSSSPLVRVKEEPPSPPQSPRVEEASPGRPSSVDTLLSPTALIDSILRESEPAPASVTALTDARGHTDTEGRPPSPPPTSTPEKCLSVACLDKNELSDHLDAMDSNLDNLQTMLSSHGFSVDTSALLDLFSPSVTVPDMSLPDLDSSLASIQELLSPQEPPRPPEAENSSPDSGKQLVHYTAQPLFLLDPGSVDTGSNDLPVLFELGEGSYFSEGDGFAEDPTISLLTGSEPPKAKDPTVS

Turning to TTGCAC, the binding signal with FLI1 was 1.3 fold enrichment (6-mer frequency, TF over GST control); with ELK1, 1.32 fold enrichment (6-mer frequency, TF over GST control); with GABPA it was 1.27 fold enrichment (6-mer frequency, TF over GST control); with ERG, 1.27 fold enrichment (6-mer frequency, TF over GST control); in the test with ELF1, 1.28 fold enrichment (6-mer frequency, TF over GST control); with EHF, 1.21 fold enrichment (6-mer frequency, TF over GST control). The binding signal with SPI1 is 1.26 fold enrichment (6-mer frequency, TF over GST control); in the test with SPIB, 1.16 fold enrichment (6-mer frequency, TF over GST control); in the test with ELK3 it was 1.34 fold enrichment (6-mer frequency, TF over GST control); in the test with FEV, 1.24 fold enrichment (6-mer frequency, TF over GST control); with ETV5 it was 1.24 fold enrichment (6-mer frequency, TF over GST control); with HSF1, 1.1 fold enrichment (6-mer frequency, TF over GST control). Further, the binding signal was 1.07 fold enrichment (6-mer frequency, TF over GST control) with SPIC; 1.31 fold enrichment (6-mer frequency, TF over GST control) with ELF4; 1.31 fold enrichment (6-mer frequency, TF over GST control) in the test with ELK4; 1.22 fold enrichment (6-mer frequency, TF over GST control) in the test with ETV2; 1.23 fold enrichment (6-mer frequency, TF over GST control) with ELF3; 1.11 fold enrichment (6-mer frequency, TF over GST control) with CRX. The binding signal with ETV1 is 1.22 fold enrichment (6-mer frequency, TF over GST control).

These data come from PMC7862700, “An all-to-all approach to the identification of sequence-specific readers for epigenetic DNA modifications on cytosine”.
